# Rows were chosen to be rich in hits. Some 21% of all compounds tested hit in one or more screens of this group.
# TDP1 cell CPT: growth inhibition of DT40 Tdp1-/-;hTDP1 cells with camptothecin (screen for TDP1 inhibitors); chicken DT40 Tdp1-/-;hTDP1 cells + 20 nM CPT, ATP luminescence, 48 h; Potency, µM (series often up to 46.2 µM), without a hit: at the top dose activity change, negative = growth inhibition, usual class: inhibitors; hit rate 12% among 420,000; further: potency means the concentration at half of the fitted maximal effect; nearly all actives have a fitted effect of over 55% in size
#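 Chicken DT40 Tdp1-/- cells complemented with human TDP1, 400 cells/well, exposed to compounds plus 20 nM camptothecin for at least 48 h at 37 C; viability read as ATP content by CellTiter-Glo luminescence.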
# VP16 counter: Gal4-VP16 reporter inhibition counter-screen; Drosophila S2 Gal4-VP16 UAS-luciferase, luminescence, 20 h; Potency, µM (top dose mostly 53.6 µM), inactives show at the highest dose activity, negative = inhibition, hits mostly inhibitors; hit rate 3.5% among 310,000;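 further: Gal4-VP16 expression switched on by copper sulfate through the metallothionein promoter; potency means the concentration at half of the fitted maximal effect; nearly all actives have a fitted effect of over 50% in size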
# IL1B secr inh: inhibitors of inflammasome signaling (IL-1 beta secretion) | hit rate 4.7% among 360,000 | activity change, % at 57.5 µM | THP-1 LPS/ATP IL-1B secretion, AlphaLISA, 16 h; active compounds read low; in the data active means activity change below about -50%; inconclusive means mostly about -30% to -49%
#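 THP-1 cells pretreated 1 hr with compounds (up to 57.5 uM final), then stimulated with LPS (250 ng/mL final) plus ATP (1.25 mM final); secreted IL-1B measured by AlphaLISA after 16 hr, decreased signal indicating inhibition.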
# RORgamma inh: ROR gamma (mouse) transcription inhibition | Drosophila S2 Gal4-RORgamma UAS-luciferase reporter, 20 h | Potency, µM (series often up to 53.6 µM), inactives show at the highest dose activity change, negative = inhibition, usual class: inhibitors | P51450 | AID 2551 | hit rate 5.4% among 310,000; further: potency means the concentration at half of the fitted maximal effect; nearly all actives have a fitted effect of over 60% in size
# Target sequence (P51450 whole entry, looked up, the tested form may be a part): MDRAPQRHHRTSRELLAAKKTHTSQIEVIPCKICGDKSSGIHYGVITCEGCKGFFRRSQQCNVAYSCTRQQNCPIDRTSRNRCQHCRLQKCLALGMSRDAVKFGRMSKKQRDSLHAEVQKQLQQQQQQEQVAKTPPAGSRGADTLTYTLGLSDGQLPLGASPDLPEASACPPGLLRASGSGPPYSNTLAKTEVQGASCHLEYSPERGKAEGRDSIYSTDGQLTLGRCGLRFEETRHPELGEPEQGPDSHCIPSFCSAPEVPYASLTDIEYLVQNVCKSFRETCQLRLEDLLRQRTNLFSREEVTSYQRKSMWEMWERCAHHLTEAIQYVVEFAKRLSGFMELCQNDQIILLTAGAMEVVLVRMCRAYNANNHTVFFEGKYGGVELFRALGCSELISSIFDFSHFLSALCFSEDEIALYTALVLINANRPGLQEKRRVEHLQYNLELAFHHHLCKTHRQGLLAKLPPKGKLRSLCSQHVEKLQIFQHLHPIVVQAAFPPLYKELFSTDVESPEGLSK
#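 Stable Schneider cell line, Gal4 DNA-binding domain fused to ROR gamma, UAS-luciferase. Cmpd 1 hr RT → CuSO4 700 uM final → 20 hr RT → luciferase reagent 10 min → luminescence.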
# TDP1 cell noCPT: qHTS for Inhibitors of human tyrosyl-DNA phosphodiesterase 1 (TDP1): qHTS in cells in absence of CPT; hit rate 15% among 420,000; AID 686978, 2013; DT40 Tdp1-/- hTDP1 cells, no CPT, ATP luminescence, 48 h; Potency, µM (titrated, usually from 46.2 µM), inactives show at the top dose activity change, negative = growth inhibition, usual class: inhibitors; further: potency means the concentration at half of the fitted maximal effect; nearly all actives have a fitted effect of over 55% in size
#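 Growth of hTDP1-complemented DT40 Tdp1-knockout cells is measured by ATP luminescence after at least 48 hr compound exposure at 37 °C, with DMSO substituting for the 20 nM CPT used in the parallel screen.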
# ELG1 repair inh: inhibitors of ELG1-dependent DNA repair in HEK293T cells; hit rate 2.3% among 330,000; Potency, µM (top dose mostly 46.1 µM), inactives show top-dose activity change, negative = inhibition, actives largely listed as inhibitors; HEK293T ELG1-luciferase reporter, luminescence, 16 h; DNA damage induced by 5-fluorouridine; AID 504467; further: potency means the concentration at half of the fitted maximal effect; nearly all actives have a fitted effect of over 55% in size
#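 5-Fluorouridine DNA damage + compound/DMSO, 2,000 cells/well, 16 h, 37 °C/5% CO2. ONE-Glo, 30 min RT, luminescence. Readout = decrease in reporter signal.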
# An asterisk follows results filed as active; ? = inconclusive; / = no result shown; [ ] = dose if it differs, or a comment. Unless noted, the call rests on the fitted dose curve; in most records, active means well fitted curve in the direction sought with a large enough effect; inconclusive means small, poorly fitted or top-dose-only effect, or another doubt; inactive means no such curve, though single readings can be large; an effect the other way counts as inactive or inconclusive. On the % scale 0 is the no-effect control and ±100 the full control effect.
SMILES,TDP1 cell CPT,VP16 counter,IL1B secr inh,RORgamma inh,TDP1 cell noCPT,ELG1 repair inh
Cn1c(CN2CCCC2)nc2cc(NC(=O)c3cccs3)ccc21,-25.0%,-13.2%,-4.1,17.9%,?,?
COc1ccc(C2(C)NC(=O)N(CC(=O)NCc3ccccc3F)C2=O)cc1 (stereo not drawn),2.0%,9.3%,41.2,-17.6%,2.2%,3.1%
COCC(=O)N1c2nc(C(C)C)nn2C2(CCCCC2)[C@@H]2CCCC[C@@H]21,2.91µM*,/,/,/,2.91µM*,/
Cc1coc2cc3oc(=O)c(CCC(=O)NCCCN4CCOCC4)c(C)c3cc12,?,-0.7%,1.2,-12.0%,?,2.9%
CCN1C(=O)[C@H]2[C@@H](c3ccc(-c4cccc(Cl)c4)cc3)N[C@@](Cc3ccccc3)(C(=O)OC)[C@H]2C1=O,?,/,?,/,?,1.5%
COc1cc2c(cc1OC)C(C)N(C(=O)C(NC(=O)c1ccccc1)C(C)C)CC2 (stereo not drawn),?,-3.2%,39.2,-12.9%,?,-14.5%
Oc1cccc2ccc(Nc3ccccn3)nc12,1.64µM*,2.3%,-109.6*,12.3%,3.66µM*,?
CCOc1ccc(CC(=O)Nc2c(C(=O)c3ccccc3)oc3ccc(OC)cc23)cc1OCC,-18.4%,/,/,/,-7.3%,/
COCCCNC(=O)Cc1c(C)c2c(cc(C)c3c(C(C)(C)C)coc32)oc1=O,1.3µM*,?,-3.4,25.0%,1.3µM*,-0.4%
Cc1cc(Br)cc2c1NC(=O)C2(c1c(C)n(C)n(-c2ccccc2)c1=O)c1c(C)n(C)n(-c2ccccc2)c1=O,-22.8%,15.3%,9.9,?,-24.9%,1.6%
O=C(/C=C/c1cccc([N+](=O)[O-])c1)c1ccc2c(c1)OCCO2,?,?,0.0,?,18.4µM*,?
N[C@@H](C(=O)O)[C@@H](CC(=O)O)c1ccc(Cl)cc1,6.8%,/,/,/,-24.1%,/
CCCCCNC(=O)C(c1cccc2ccccc12)n1c(=O)c(-c2ccccc2)nc2ccccc21 (stereo not drawn),13µM*,/,0.0,/,14.6µM*,/
Cc1cc2nc3c(nc2cc1C)CCCC3,-0.5%,3.7%,-5.3,-29.4%,-28.5%,?
COc1cc(NC(=O)CCn2cnc3ccccc3c2=O)cc(OC)c1,-17.3%,/,/,/,?,/
COC(=O)c1ccc(NC(=O)CN2CCN(c3ccc(Cl)cc3)CC2)cc1,?,?,-13.1,-27.8%,?,6.1%
Cc1ccc(N2C(=O)CCSC23C(=O)N(Cc2ccccc2)c2ccccc23)cc1F (stereo not drawn),20.6µM*,/,/,/,11.6µM*,/
O=C(/C=C\c1ccco1)Oc1cccc2cccnc12,0.581µM*,4.47µM*,-165.4*,1.41µM*,0.651µM*,?
O=C(C1CC1)N1CCc2cc(Br)cc(S(=O)(=O)N3CCCCCC3)c21,?,-25.7%,-0.6,-7.4%,20.6µM*,?
CCN(CC)CCC(=O)N1c2ccccc2CCc2ccc(NC(=O)OC)cc21,-21.1%,-0.2%,-62.5*,5.2%,-6.8%,16.5%
Cc1nc(-c2nc(-c3c(C(=O)NNC(=O)Nc4cccc(Cl)c4)noc3C)cs2)cs1,?,-16.7%,-12.2,-14.4%,?,-3.6%
Cc1c(CCC(=O)NCCCC(=O)O)c(=O)oc2cc3oc4c(c3cc12)CCCC4,0.1%,?,-19.2,?,-8.0%,?
Cc1csc(C(C)NC(=O)c2ccc(OC3CCN(CCc4ccccc4)CC3)cc2)n1 (stereo not drawn),?,-4.1%,9.6,-14.9%,?,-0.2%
CCn1c(=O)c2cc(C(=O)NCCCN3CCN(c4ccc(F)cc4)CC3)sc2c2ccccc21,18.4µM*,/,/,/,6.51µM*,/
CCOc1ccc(-n2c(SCC(=O)Nc3cc(C)ccc3C)nc3c([nH]c4ccccc43)c2=O)cc1,13µM*,/,/,/,16.4µM*,/
